Screening data deposited in PubChem by National Center for Advancing Translational Sciences (NCATS).
KAT2A inh: GCN5L2 (KAT2A) acetyltransferase inhibition | hit rate 0.21% among 390,000 | GCN5L2 HAT assay, ThioGlo1 CoA-SH fluorescence | Potency, µM (doses to about 58.9 µM), inactives show at the top dose activity change, negative = inhibition, most hits filed as inhibitors
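ThioGlo1-coupled HAT assay: 20nM GCN5L2, 70uM acetyl-CoA, 75uM H3(1-25) peptide, pH 7.5. Fluorescence read at 340/540nm at start and after 20 min at room temperature.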
PLK1 PBD inh: blocks phosphopeptide binding to human PLK1 polo-box domain | P53350 | Plk1 PBD binding of FITC phosphopeptide, fluorescence polarization | Potency, µM, for inactives: max response, negative = inhibition, usual class: inhibitors | hit rate 2.8% among 360,000 | AID 720504; further: series mostly up to about 57 µM; nearly all actives have a fitted effect of over 65% in size
Target sequence (P53350 whole entry, looked up, the tested form may be a part): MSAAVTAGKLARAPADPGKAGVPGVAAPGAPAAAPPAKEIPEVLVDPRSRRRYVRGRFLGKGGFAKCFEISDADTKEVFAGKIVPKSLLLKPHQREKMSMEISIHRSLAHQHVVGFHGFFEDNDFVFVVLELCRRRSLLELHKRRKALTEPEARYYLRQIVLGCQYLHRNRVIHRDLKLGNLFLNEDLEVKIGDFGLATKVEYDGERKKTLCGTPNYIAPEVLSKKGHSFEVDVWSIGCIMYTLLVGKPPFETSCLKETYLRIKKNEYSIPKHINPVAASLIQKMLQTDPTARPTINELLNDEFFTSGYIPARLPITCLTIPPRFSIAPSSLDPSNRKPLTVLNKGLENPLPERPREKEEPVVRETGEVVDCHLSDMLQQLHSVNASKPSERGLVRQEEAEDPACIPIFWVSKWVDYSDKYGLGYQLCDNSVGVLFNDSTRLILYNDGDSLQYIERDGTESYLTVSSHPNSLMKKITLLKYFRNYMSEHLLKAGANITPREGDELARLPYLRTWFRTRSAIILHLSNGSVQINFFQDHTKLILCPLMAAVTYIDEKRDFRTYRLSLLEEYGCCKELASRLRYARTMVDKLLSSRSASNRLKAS
ALOX12 inh: ALOX12 (human) lipoxygenase inhibition; P18054; purified 12hLO, xylenol orange hydroperoxide absorbance; Potency, µM (highest dose often 108 µM), for inactives: at the top dose activity change, negative = inhibition, most hits filed as inhibitors; hit rate 1.1% among 580,000; AID 1671190
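Purified human 12hLO at 150 nM in 25 mM Hepes, 0.01% Triton X-100, pH 7.0, preincubated 15 min at room temperature with compound. Reaction started with 40 uM arachidonic acid, 30 min at room temperature. Hydroperoxide measured by Fe-xylenol orange, 573/405 nm absorbance ratio.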
VDR inh: blocks the human vitamin D receptor. P11473. VDR-SRC2-3 peptide fluorescence polarization, 2 h. Potency, µM, for inactives: max response, negative = inhibition, actives largely listed as inhibitors. hit rate 0.93% among 400,000. AID 504847
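VDR–SRC2-3 interaction, FP format. Cmpds 23 nl via pintool, brief spin, 2 h ambient incubation.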
Starred values were filed as active, the others as inactive; ? = inconclusive; / = no result shown; [ ] = remark or other dose. Sampled rows, rich in hits. Any-hit rate of the full collection: about 3%. The call rests on the fitted dose curve; in most records, active means well fitted curve in the direction sought with a large enough effect; inconclusive means small, poorly fitted or top-dose-only effect, or another doubt; inactive means no such curve, though single readings can be large; an effect the other way counts as inactive or inconclusive. On the % scale 0 is the no-effect control and ±100 the full control effect; potency means the concentration at half of the fitted maximal effect.

SMILES | KAT2A inh | PLK1 PBD inh | ALOX12 inh | VDR inh
Cc1cc(NC(=S)N(Cc2ccc(Cl)cc2)Cc2ccc(C(=O)O)cc2)ccc1Cl | ? | 29.9µM* | 39.8µM* | -12.6%
COc1c(C)cccc1C(=O)Nc1ccc2oc(=O)ccc2c1 | / | / | -25.0% | /
O=C(Nc1ccc2nc(-c3cccs3)c(-c3cccs3)nc2c1)N1CCCC1 | / | / | / | 1.3%
CCC(C)C(=O)Nc1nnc(CCc2ccccc2)s1 (stereo not given) | -1.2% | 23.8µM* | ? | ?
NC(=O)N/N=C/c1c(F)c(F)c(F)c(F)c1F | 0.9% | 21.2µM* | -22.2% | 25.1µM*
CN1CC(=O)N(C2CCCNC2)Cc2c(NCc3ccc4c(c3)OCO4)ncnc21 (stereo not given) | / | / | 4.47µM* | /
COc1cccc(N=Cc2c[nH][nH]c2=O)c1 | -14.8% | 26.7µM* | 0.0% | ?
Cc1no[n+]([O-])c1COc1ccc(/C=C2\NC(=S)NC2=O)cc1 | -2.9% | -6.9% | -6.4% | -2.9%
CN(C)CCN(CC(=O)OC(C)(C)C)C(=O)CCCNC(=O)c1ccccc1 | / | / | 10.0% | /
O=C1/C(=C\c2ccc(-c3ccccc3Cl)o2)SC(=S)N1CC1CCCO1 (stereo not given) | -11.2% | ? | -33.5% | -8.2%
CC(=O)c1cccc(NS(=O)(=O)c2ccc(-c3ccc(C)cc3)cc2)c1 | / | / | -11.5% | /
Cn1cnc2c1c(=O)n(CC(=O)NCC1(c3ccccc3)CCCC1)c(=O)n2C | / | / | -18.7% | /
Cc1ccc(NS(=O)(=O)c2ccc(NC(=O)C(C)Sc3ccc(Cl)cc3)cc2)c(C)c1 (stereo not given) | -10.8% | 29.9µM* | ? | -17.6%
O=C1/C(=C/c2ccccc2F)CCc2ccccc21 | / | / | 3.16µM* | /
COc1ccc(Cc2nn3c(C(C)C)nnc3s2)cc1OC | / | / | -47.0% | /
COc1ccccc1NC(=O)c1ccc(NC(=O)COC(=O)C2(C)CC2(Cl)Cl)cc1 (stereo not given) | -14.2% | 21.2µM* | 1.7% | -13.6%
COc1ccccc1C(=O)Nc1ccccc1C(C)C | / | / | -5.7% | /
C[C@@H]1Oc2ccccc2C=C1/C=C/C(=O)O | / | / | 4.2% | 0.3%
COc1ccc(Cc2c(-c3ccc(Cl)cc3)nc3c(C)cc(Br)cn23)c(C)c1 | / | -4.0% | ? | /
CC(C)(C)c1ccc(C2(C(=O)O)CC2)cc1 | / | / | 35.8% | /
Cc1cc(C(=O)NC2CCCCC2C)cs1 (stereo not given) | / | / | 9.2% | /
c1ccc(OCc2nc3ccccc3s2)cc1 | -4.3% | -6.9% | -16.3% | 2.7%
O=C(/C=C/c1ccc(Cl)cc1)NC(=S)Nc1ccc(N2CCOCC2)c(Cl)c1 | 0.2% | 18.9µM* | -20.6% | -6.6%
O=C1Nc2c(Cl)cc(Cl)cc2C12Nc1ccccc1S2 (stereo not given) | / | / | 35.5µM* | /
CN(C)c1nc(=NCc2cccs2)ss1 | / | 5.32µM* | 15.8µM* | ?
SMILES | KAT2A inh | PLK1 PBD inh | ALOX12 inh | VDR inh
COc1ccccc1CNc1nc(-c2ccc(N(C)C)cc2)nc2ccccc12 | -14.6% | / | 28.2µM* | ?
CCOc1cc(CNC(=O)c2ncoc2-c2cccc(Cl)c2)ccc1OC | / | / | 8.2% | /
Cc1c(C)n(CC(O)CSc2ccccc2)c2ccccc12 (stereo not given) | / | 2.38µM* | ? | /
O=C(CSc1n[nH]c(-c2ccccc2)n1)c1ccc(O)c(O)c1 | -6.5% | -6.7% | 2.51µM* | 2.9%
S=C(Nc1ccc(Cl)cc1)NC1CCCCC1 | -3.7% | -3.3% | 0.6% | 4.3%
O=C(O)COc1ccccc1/C=C1\SC(=S)N(/N=C/c2ccccc2O)C1=O | -12.1% | 21.2µM* | ? | ?
O=C(Oc1cccc(Br)c1)c1cccc2ccccc12 | / | / | 4.8% | /
COC(=O)c1sccc1NC(=O)/C=C/C(=O)O | -6.1% | -14.8% | -6.3% | 3.0%
CC1(C(=O)NCCC(F)(F)F)Cc2c(-c3cccc(C(F)(F)F)c3)ccnc2O1 (stereo not given) | / | -11.4% | -0.2% | /
CN(Cc1ccccc1)S(=O)(=O)c1ccc(Cl)c(C(=O)Nc2nnc(C3CC3)s2)c1 | / | / | 0.6% | /
CCOC(=O)c1c(N)sc(C)c1-c1ccccc1 | -17.2% | / | / | ?
CCCCCCOc1ccc(CNc2cccc3ccccc23)cc1 | / | / | 4.47µM* | /
COc1ccc(C(=O)NC(=S)NNC(=O)c2ccncc2)cc1Br | -17.1% | -12.2% | ? | -17.9%
CCc1ccc(NC(=S)N(Cc2ccc(Cl)cc2)Cc2ccc(C(=O)O)cc2)cc1 | ? | 23.8µM* | 39.8µM* | -24.0%
COc1ccc(NC(=O)Nc2c(C)n(C)n(-c3ccccc3)c2=O)cc1OC | -11.6% | -3.5% | 1.9% | -3.3%
CN(C(=O)c1cc(-c2ccccc2)c(N2CCOCC2)s1)C1CCS(=O)(=O)C1 (stereo not given) | / | / | -15.3% | /
Oc1ccc(Br)cc1-c1cc(-c2ccccc2Cl)[nH]n1 | -10.3% | 23.8µM* | -0.9% | ?
O=C(Nc1ccc2nc(-c3ccco3)c(-c3ccco3)nc2c1)N1CCCCCC1 | 14.1µM* | 23.8µM* | / | ?
CCOc1ccc(NC(=O)Cn2c(Nc3cc(C)cc(C)c3)nc(C)cc2=O)cc1 | / | / | 35.5µM* | /
C=C1c2cccc(OC)c2O[C@H](C(=O)OCC)[C@@H]1CC(CC)CCCC (stereo not given in full) | -14.8% | -4.6% | ? | 13.9%
CCOc1ccc(-c2nn(-c3ccccc3)cc2/C=C2\SC(=S)N(C3CCS(=O)(=O)C3)C2=O)cc1 (stereo not given) | -3.0% | ? | -14.0% | -26.3%
COc1ccccc1-c1noc2nc(Nc3cccc(Cl)c3)ccc12 | / | / | 28.2µM* | /
O=C(CCNc1ccc(Br)cc1)c1cccc([N+](=O)[O-])c1 | -5.8% | ? | -3.3% | 89.1µM*
Cc1cc(C)cc(NC(=O)C2CCN(C(=O)[C@@H]3Cc4ccccc4CN3)CC2)c1 | -0.9% | 4.74µM* | ? | ?
O=C(O)/C=C/C(=O)Nc1ccc(C2(c3ccc(NC(=O)/C=C/C(=O)O)cc3)c3ccccc3-c3ccccc32)cc1 | -20.5% | 29.9µM* | ? | 25.1µM*
SMILES | KAT2A inh | PLK1 PBD inh | ALOX12 inh | VDR inh
N#Cc1c(CSCC(=O)O)cc(=O)n2c1[nH]c1ccccc12 | -1.4% | 2.2% | 0.8% | -9.0%
Cc1cc(SCC(=O)c2ccc3c(c2)OCCO3)nc2ccccc12 | / | / | 15.8µM* | /
CC1CCCCC12CCc1cc3c4c(c(=O)oc3cc1O2)CCCC4 (stereo not given) | / | / | -7.9% | /
O=[N+]([O-])c1cccc(-c2nc3ccc([N+](=O)[O-])cc3[nH]2)c1 | -8.4% | 9.47µM* | 0.0% | 31.6µM*
Cc1[nH]n(-c2ccccc2)c(=O)c1C(c1ccc(O)c([N+](=O)[O-])c1)c1c(C)[nH]n(-c2ccccc2)c1=O | / | 23.8µM* | 0.0% | ?
O=C1CCCCCN1C(=O)c1ccccc1 | / | -11.3% | -16.3% | -1.3%
Nc1ccc(S(=O)(=O)Nc2nccs2)cc1N=Nc1ccccc1[N+](=O)[O-] | / | 29.9µM* | ? | ?
Cc1cc2c(cc1C)N(C(=O)CCl)CC(=O)N2 | / | -22.3% | / | /
N=C(N)c1ccc(OCCCOc2ccc(C(=N)N)cc2)cc1 | / | / | -11.2%[22.9 µM] | /
CCC(C)(C)C1CCC(=NNS(=O)(=O)c2ccc(C)c([N+](=O)[O-])c2)CC1 (stereo not given) | 0.7% | -21.0% | -26.1% | -18.1%
COc1ccc(CCNC(=S)NC(=O)c2ccc(Br)cc2)cc1OC | -6.8% | -25.1% | 28.2µM* | -21.0%
